The supplement of paper PMC6555819

test system: RARa homodimer (NR concentration 270 nM); assay: PBM binding z-score (relative to random genomic background probes); higher = stronger binding; sequences stand for … in GC…GCGATTGACAGCGTAGAATGAAGG
Procedure, shortened: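 On custom Agilent 4×180K arrays, double-stranded probes with 34-nt variable regions carried direct-repeat seeds, single-nucleotide variants, half-site ablations or random human genomic background. Ligand-free nuclear receptor dimers were applied for 1 h, and binding was read with antibodies against each partner (one per run). Binding z-scores come from regression-normalized fluorescence, with the random background probes as reference.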

| Sequence | PBM binding z-score |
| --- | --- |
| ATTCGGAGGACAAAGGTCAGAGCTACGCCAGTGA | 0.808 |
| GGAACGAGGGCAAGTTGATGGCAGAGTTTGATGG | -0.279 |
| AGTCAAAGTTCACTAGGTCACGTAAGATTCAGCT | 1.46 |
| TCTTGTAGATCAGGAGGTTAAGAAAGCTGGCCAA | -0.318 |
| TAGCCTAGGTCAGATCGGTCCAGTATACGCTATA | -0.74 |
| ATCTCTAGGTAACCAAGTTCAGGGAATGCCGAAC | 0.329 |
| TCGAGTAGGTTAGGGGCGTTCAGAATGGCGTCGA | -0.263 |
| TCATATAGGTAAACAGGGGAAAGTCCGTAAGTTA | 0.805 |
| ACTATTAGTTGAGACGAGGGCAACCTATAGGTTG | 0.942 |
| CCTACTGGGCCATCAGGCCATTGATATCAACGTT | -0.00311 |
| TCTCGGAGCACACGAAGGTCAGAGCTTTCCAGAG | -1.5 |
| ATCTCTAGGTAACCAAGTTCAATGAATGCCGAAC | 1.18 |
| TGGATGAGGTTAAAGATCAGGGAACGTGGCGTCG | 0.62 |
| CTCGAAAGGTCGGTTGAGGTGCGTATACGGATAA | -0.0377 |
| ATCGAAAGGTCGAGCTGAGTATAGAGAAAGGGAA | 0.139 |
| ACAGACATGTGAGTGAAGGTAACTCAGCTGGACG | -0.221 |
| CAAACTAGGTCACGGAAGGTCAAAGTCGAATGAC | 3.11 |
| TAGCATAGGTCATTGGGCCAGTATAGTACGCATC | 0.152 |
| AGTCAAAGTTCATCTAGGTAACGTATGATATGCT | 1.68 |
| AGAATGAGGTTAAGATGAGGGAAACAGAATACAT | 0.74 |
| CCTCCAAGGTCAATGCTAGGTCAGTGAAAGCATT | 1.36 |
| TCGAGTAGGTTAGGGGCAGTCAGAATGGCGTCGA | -0.345 |
